Data on 7 compounds can be found in PubChem BioAssay (NCATS).

Where “and” joins values, the source holds several entries; their conditions need not be identical. Equal values may be shown once. Unmarked numbers belong to inactive results. Inconclusive results are not listed. Calls of active or inactive are those of the source. Unless noted, calls follow the shape of the dose curve; as a rule, active = well fitted curve in the direction sought with a large enough effect; inconclusive = small, poorly fitted or top-dose-only effect, or another doubt; inactive = no such curve, though single readings can be large; an effect the other way counts as inactive or inconclusive. Numbered stars: 1 amine (or outer) side, 2 acyl side, 3 side chain; on linkers, the order of the positions; unused ones are H or OH. Bridge positions count the residues as written; N and C are the ends. Square brackets hold non-standard residues; d marks the D form. Peptide text beside a SMILES is read from it. I, II: the chains in the order shown. Actinocin(9to1) = Cc1c2oc3c(C)ccc(C(=O)[*:1])c3nc-2c(C(=O)[*:2])c(N)c1=O; NMeV = CN[C@H](C(=O)O)C(C)C; Sar = CNCC(=O)O

A short description of test [1]: qHTS assay for small molecule agonists of the antioxidant response element (ARE) signaling pathway (AID 651741; active = well fitted activation curve with a large enough effect in the signal ratio; the % refers to the signal ratio; also: potency is read from the fitted curve at half-maximal effect; as to activation: % of control where 0% means no effect). A digest of the protocol:
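Quantitative HTS in HepG2 cells stably expressing an ARE-beta-lactamase reporter; 16 h compound exposure at 37 C, followed by 2 h room-temperature incubation with LiveBLAzer B/G FRET substrate and fluorescence measurement.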
A general note: Quantitative high-throughput screening tests each substance at several concentrations.

Test [2] in a line: qHTS assay for environmental chemicals that activate the Aryl hydrocarbon Receptor (AhR) signaling pathway (AID 651777). Also: % of control where 0% means no effect; nearly all actives have a fitted effect of over 15% in size. The conditions noted are these: 1A2-DRE human hepatoma cells, luciferase, 24 h; activation: hits give high values. In short, it runs like this:
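Induction of CYP1A2 transcription through AhR is detected by luciferase in 1A2-DRE hepatoma cells. Compounds or DMSO act for 24 hr at 37 C before a 30 min One-Glo step at room temperature.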

Test [3] deals with Peroxisome proliferator-activated receptor alpha (Homo sapiens) (UniProt Q07869). Put plainly: qHTS assay for small molecule agonists of the peroxisome proliferator-activated receptor alpha (PPARalpha) signaling pathway (AID 651778). Also: % of control where 0% means no effect. The following applies: PathHunter PPARalpha complementation, chemiluminescence, 6 h; max response: hits give high values. In short, it runs like this:
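Chemiluminescence from complemented enzyme reported PPARalpha activation in cells after 6 hr of compound treatment at 37 C. The detection reagent was incubated for 60 min at room temperature, and compounds were scored as agonists.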

The target in test [4] is Nuclear receptor ROR-gamma (Homo sapiens) (UniProt P51449). Put plainly: qHTS assay for small molecule antagonists of the retinoid-related orphan receptor gamma (ROR-gamma) signaling pathway (AID 651802). Also: nearly all actives have a fitted effect of over 60% in size. Also: potency is read from the fitted curve at half-maximal effect. In short, it runs like this:
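CHO cells with TET-inducible ROR-gamma and RORE-luciferase reporter, dosed then doxycycline-induced. After 16 h at 37C, One-Glo luminescence read; decreased signal indicates antagonism.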

Test [5] is described as follows: qHTS assay for small molecule agonists of the antioxidant response element (ARE) signaling pathway measured by Nrf2-dependant transcriptional activity (AID 720636; active = well fitted curve in the direction sought with a large enough effect in the repeat runs; an effect the other way counts as inactive or inconclusive;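 also: HepG2 cells with an ARE-driven luciferase reporter; % of control where 0% means no effect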). A digest of the protocol:
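We exposed ARE-luc HepG2 cells, seeded in assay medium with 1% dialyzed FBS and allowed 6 hr to adhere, to test compounds overnight (16 hr, 37 C) before measuring luciferase with ONE-Glo.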

Test [6] in a line: qHTS assay for small molecule antagonists of the retinoid-related orphan receptor gamma (ROR-gamma) signaling pathway - cell viability counter screen (AID 720652; active = well fitted curve in the direction sought with a large enough effect in the repeat runs; an effect the other way counts as inactive or inconclusive;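 also: compound exposure lasted 16 hr before ATP read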; also: potency is read from the fitted curve at half-maximal effect). A digest of the protocol:
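CHO cells carrying TET-inducible ROR and RORE-luciferase reporter, plated 5 hr, then dosed with compound plus doxycycline. After 16 hr at 37 C, viability read as intracellular ATP by CellTiter-Glo luminescence.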

Test [7] in a line: qHTS assay for small molecule agonists of the antioxidant response element (ARE) signaling pathway measured by Nrf2-dependant transcriptional activity - cell viability counter screen (AID 720653; active = well fitted curve in the direction sought with a large enough effect in the repeat runs; an effect the other way counts as inactive or inconclusive; also: % is scaled to controls: 0 for no effect and ±100 for the full control effect). The conditions noted are these: ARE-bla HepG2 viability, CellTiter-Glo ATP luminescence, 16 h; hits give low values. A digest of the protocol: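 Cytotoxicity counter screen: intracellular ATP quantified by CellTiter-Glo luminescence in the same ARE-bla HepG2 plates, after 16 h compound exposure and a 2 h beta-lactamase substrate step.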

Test [8] can be described thus: qHTS assay for small molecule activators of the nuclear factor-kappa B (NF-kB) signaling pathway (AID 651749; active = well fitted activation curve with a large enough effect in the signal ratio; the % refers to the signal ratio; also: series mostly up to about 77 µM; % of control where 0% means no effect). The following applies: NF-kB-bla ME-180 cells, beta-lactamase FRET ratio, 16 h; hits give high values. A digest of the protocol:
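Readout: beta-lactamase reporter driven by an NF-kB response element, detected fluorescently as loss of FRET. Cells were the ME-180 line, treated 16 hr at 37C with pin-transferred compound.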

The nature of test [9]: qHTS assay for small molecule disruptors of the mitochondrial membrane potential - 1 hr assay (AID 651754; calls by dose curve; also: nearly all actives have a fitted effect of over 35% in size; also: potency is read from the fitted curve at half-maximal effect). In short, it runs like this: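 HepG2 cells, attached overnight, were exposed to compound for 1 hr at 37C, then stained 30 min with a potentiometric dye. Ratio of red aggregate (590nm) to green monomer (535nm) fluorescence reports membrane potential; collapse shifts signal toward green.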

A short description of test [10]: qHTS assay for small molecule disruptors of the mitochondrial membrane potential - 5 hr assay (AID 651755; calls by dose curve; also: nearly all actives have a fitted effect of over 40% in size; also: potency is read from the fitted curve at half-maximal effect). In short, it runs like this: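 HepG2, 2,000 cells/well, overnight attach; cpd or DMSO 5 hr, 37C/5% CO2; Mito-MPS 30 min 37C; fluor 490/535 + 540/590 nm.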
Test [11] can be described thus: qHTS assay for small molecule activators of the p53 signaling pathway (AID 651743; active = well fitted activation curve with a large enough effect in the signal ratio, not every such curve was filed as active; the % refers to the signal ratio; also: series mostly up to about 92 µM; % of control where 0% means no effect). The following applies: HCT-116 p53RE-bla, beta-lactamase FRET ratio, 16 h; activation: hits give high values. In short, it runs like this:
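Read-out is fluorescence intensity from the LiveBLAzer B/G FRET substrate, added for 2 hours at room temperature after HCT-116 p53RE-bla cells had been incubated with compounds for 16 hours at 37 C.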

For test [12], the target named is Tumor necrosis factor (Homo sapiens) (UniProt P01375). As to the kind of experiment: qHTS assay to identify small molecules that stimulate Tumor Necrosis Factor-alpha (TNF-alpha) secretion (AID 651757; active = well fitted curve in the direction sought with a large enough effect in the signal ratio; the % refers to the signal ratio; also: 0% is about no effect). In short, it runs like this: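 THP-1 cells (3000/well) exposed to compounds 17 hrs at 37 C. Secreted TNF-alpha detected by HTRF with cryptate- and XL665-labeled anti-TNF-alpha antibodies after 3 hr at room temperature.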

The nature of test [13]: qHTS for Activators of Parkin Expression: LOPAC Validation Assay (NLuc Reporter) (AID 720572;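 also: 0% = DMSO and 100% = positive control compound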). A digest of the protocol: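 Parkin promoter-driven FLuc/NLuc neuronal reporter cells; 24 h plating, 7-pt dose response, 24 h at 37 C/5% CO2; FLuc then NanoLuc reagent, 10 min each, luminescence; DMSO/positive control normalized.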
Test [14] can be described thus: qHTS for Activators of Parkin Expression: LOPAC Validation Assay (FLuc Reporter) (AID 720573;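 also: 0% = DMSO and 100% = positive control compounds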). In short, it runs like this: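 A neuronal cell line harbouring FLuc and NLuc reporters behind the Parkin promoter was exposed to compounds for 24 h. Firefly luciferase signal, measured after 10 min with detection reagent, was scaled to DMSO and positive-control wells.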

Test [15] concerns the target T1, Hexokinase-4 (Homo sapiens) + Glucokinase regulatory protein (Homo sapiens) (UniProt P35557+Q14397). As to the kind of experiment: qHTS assay for inhibitors of recombinant human GCK-GKRP interaction: Diaphorase-coupled assay (AID 743205). A digest of the protocol: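 Inhibitors of the GCK–GKRP complex relieve GKRP suppression of GCK, detected through a G6PDH–diaphorase cascade reducing resazurin. Human GST-GCK and FLAG-GKRP are used at 10 nM with 5 mM glucose and 0.4 mM ATP.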

Test [16] addresses T1, Hexokinase-4 (Homo sapiens) + Glucokinase regulatory protein (Homo sapiens). As to the kind of experiment: qHTS assay for inhibitors of recombinant human GCK-GKRP interaction: ADP-Glo assay (AID 743206).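 Also: plate controls were DMSO plus enzyme for no effect and no enzyme for full effect.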 A digest of the protocol: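 GST-GCK and FLAG-GKRP (15 nM each in the dispensed mix, with 2 uM S6P) react with 0.4 mM ATP and 5 mM glucose (final) in Hepes pH 7.6 for 60 min at room temperature. ADP is measured by ADP-Glo luminescence.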

The target is the same in test [17]. As to the kind of experiment: qHTS assay for inhibitors of recombinant human GCK-GKRP interaction: HTRF assay (AID 743207).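 Also: 0% = DMSO with GCK present and -100% = DMSO wells lacking GCK.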 A digest of the protocol:
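Steps: dispense GCK–GKRP complex (5 nM each, GST- and FLAG-tagged) with 2 uM S6P; pin in compounds; add XL665/Eu-cryptate-labelled antibodies; incubate 60 min at room temperature; read time-resolved FRET at 665 and 615 nm.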

T1 sequence (P35557 whole entry, looked up): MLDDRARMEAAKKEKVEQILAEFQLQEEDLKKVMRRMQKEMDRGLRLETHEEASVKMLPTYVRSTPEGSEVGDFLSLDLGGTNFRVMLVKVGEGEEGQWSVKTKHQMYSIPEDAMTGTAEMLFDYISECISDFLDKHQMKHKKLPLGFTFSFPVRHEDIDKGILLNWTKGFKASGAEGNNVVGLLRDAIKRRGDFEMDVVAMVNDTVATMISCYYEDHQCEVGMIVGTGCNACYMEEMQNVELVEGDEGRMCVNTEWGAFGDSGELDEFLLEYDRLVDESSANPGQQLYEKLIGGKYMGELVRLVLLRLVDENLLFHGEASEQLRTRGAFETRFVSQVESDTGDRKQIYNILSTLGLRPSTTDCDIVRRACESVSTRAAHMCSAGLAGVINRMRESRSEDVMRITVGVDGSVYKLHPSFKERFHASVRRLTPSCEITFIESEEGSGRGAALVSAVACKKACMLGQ
T1 sequence (Q14397 whole entry, looked up): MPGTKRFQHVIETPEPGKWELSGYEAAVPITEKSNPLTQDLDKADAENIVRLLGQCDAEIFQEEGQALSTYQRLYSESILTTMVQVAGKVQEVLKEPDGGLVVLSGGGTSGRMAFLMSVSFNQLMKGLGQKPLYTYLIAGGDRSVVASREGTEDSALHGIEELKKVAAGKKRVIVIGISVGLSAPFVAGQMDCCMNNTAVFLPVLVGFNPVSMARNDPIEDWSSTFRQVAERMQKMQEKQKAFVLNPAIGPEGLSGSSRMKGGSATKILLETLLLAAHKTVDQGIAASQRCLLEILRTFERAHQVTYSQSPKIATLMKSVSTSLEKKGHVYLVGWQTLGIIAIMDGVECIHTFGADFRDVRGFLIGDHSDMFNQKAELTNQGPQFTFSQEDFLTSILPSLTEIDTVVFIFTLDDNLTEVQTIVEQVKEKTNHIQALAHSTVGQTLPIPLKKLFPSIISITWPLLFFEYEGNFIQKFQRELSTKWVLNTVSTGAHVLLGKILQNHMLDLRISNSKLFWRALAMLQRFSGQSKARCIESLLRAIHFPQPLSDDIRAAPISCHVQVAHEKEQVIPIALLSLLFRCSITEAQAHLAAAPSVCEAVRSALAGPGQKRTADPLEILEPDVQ
Sequence of Tumor necrosis factor (Homo sapiens) (P01375 whole entry, looked up): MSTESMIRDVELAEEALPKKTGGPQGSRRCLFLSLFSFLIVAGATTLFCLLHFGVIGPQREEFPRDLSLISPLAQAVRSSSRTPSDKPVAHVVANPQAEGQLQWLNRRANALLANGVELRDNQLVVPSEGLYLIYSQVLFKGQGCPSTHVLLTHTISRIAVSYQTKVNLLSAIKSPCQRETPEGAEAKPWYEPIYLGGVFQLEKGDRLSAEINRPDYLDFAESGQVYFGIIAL
Sequence of Peroxisome proliferator-activated receptor alpha (Homo sapiens) (Q07869 whole entry, looked up): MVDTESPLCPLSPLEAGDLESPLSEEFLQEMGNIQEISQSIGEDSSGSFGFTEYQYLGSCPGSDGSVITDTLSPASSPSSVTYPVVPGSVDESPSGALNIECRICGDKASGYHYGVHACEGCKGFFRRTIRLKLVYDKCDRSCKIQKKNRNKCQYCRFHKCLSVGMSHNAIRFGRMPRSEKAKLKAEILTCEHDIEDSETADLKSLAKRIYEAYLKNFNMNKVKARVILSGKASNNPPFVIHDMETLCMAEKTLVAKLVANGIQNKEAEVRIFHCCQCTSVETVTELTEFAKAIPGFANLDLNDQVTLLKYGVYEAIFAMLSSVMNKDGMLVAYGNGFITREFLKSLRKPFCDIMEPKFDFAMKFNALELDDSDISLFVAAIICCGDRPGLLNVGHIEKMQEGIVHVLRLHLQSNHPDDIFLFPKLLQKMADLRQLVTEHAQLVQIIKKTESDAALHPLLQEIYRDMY
Sequence of Nuclear receptor ROR-gamma (Homo sapiens) (P51449 whole entry, looked up): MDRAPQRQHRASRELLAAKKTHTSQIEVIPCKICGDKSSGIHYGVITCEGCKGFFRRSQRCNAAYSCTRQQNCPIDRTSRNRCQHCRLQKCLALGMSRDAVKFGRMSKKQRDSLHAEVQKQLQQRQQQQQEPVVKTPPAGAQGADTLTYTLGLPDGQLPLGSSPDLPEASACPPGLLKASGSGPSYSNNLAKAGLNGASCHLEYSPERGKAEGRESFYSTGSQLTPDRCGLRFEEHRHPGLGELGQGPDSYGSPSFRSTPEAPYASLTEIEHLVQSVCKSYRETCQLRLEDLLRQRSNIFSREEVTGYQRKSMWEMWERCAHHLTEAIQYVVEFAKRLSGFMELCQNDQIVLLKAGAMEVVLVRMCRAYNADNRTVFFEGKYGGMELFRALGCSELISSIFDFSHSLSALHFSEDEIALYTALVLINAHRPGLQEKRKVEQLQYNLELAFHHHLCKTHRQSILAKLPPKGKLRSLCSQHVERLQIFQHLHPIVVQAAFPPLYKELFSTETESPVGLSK

On to `CN(C)/N=N/c1nc[nH]c1C(N)=O`, for which the Potency entry in test [1], in test [4], in test [5] and in test [6] was “inactive” in each case. Moreover, the activation in [2] is 1.65%. For the same compound, the max response in test [3] is -3.55%; in test [7], -9.97%.
As to `COC1=CC(=O)C[C@@H](C)[C@]12Oc1c(Cl)c(OC)cc(OC)c1C2=O`, the activation in [8] is -1.44%; in test [2] it was 0.113%. Moreover, the Potency result in test [9], in test [10], in test [5] and in [6] was “inactive” throughout. In addition, the max response in test [3] was 2.03%; in test [7], 2.34%.
Consider `Cc1c2oc3c(C)ccc(C(=O)N[C@@H]4C(=O)N[C@H](C(C)C)C(=O)N5CCC[C@H]5C(=O)N(C)CC(=O)N(C)[C@@H](C(C)C)C(=O)O[C@@H]4C)c3nc-2c(C(=O)N[C@@H]2C(=O)N[C@H](C(C)C)C(=O)N3CCC[C@H]3C(=O)N(C)CC(=O)N(C)[C@@H](C(C)C)C(=O)O[C@@H]2C)c(N)c1=O` (I: T[dV]P[Sar][NMeV] / II: T[dV]P[Sar][NMeV]; ester I:1-I:C, II:1-II:C; linker I:N-II:N via Actinocin(9to1)), for which the activation in test [11] was -13%; in test [2] it was 1.62% and 1.67%. Also, the Potency entry in test [9] and in [10] was “inactive” in each case. The compound was classed as inactive in test [12]. For the same compound, the max response was -5.12% and -0.626% in [3]; -29.7% and -9.89% in test [7]. The figures for the Potency in test [4] and in test [6] were 0.0266 µM (active) and 0.106 µM (active), respectively.
As for `CCCCCCc1ccc(O)cc1O`, the Potency was 66.8 µM (active) in test [1], 37.6 µM (active) in test [9] and 37.6 µM (active) in test [10]. Also, the activation in test [11] is 7.68% and 3.42%; in test [2], 1.13% and 0.133%. Further, the result in test [12] was inactive. In addition, the max response in test [3] is -0.464% and 3.82%; in [7], -0.701% and 2.74%. Also, the Potency result in test [5] is “inactive”.
`C[C@H]1C[C@H]2[C@@H]3CCC4=CC(=O)C=C[C@]4(C)[C@@]3(Cl)[C@@H](O)C[C@]2(C)[C@@]1(O)C(=O)CO`: the activation was -5.8% in [11] and 0.38% in [2]. Besides, the figures for the max response in [3] and in test [7] were 3.36% and -20.4%, respectively. The Potency entry in test [5] was “inactive”.
Regarding `CC(=O)O[C@]1(C(C)=O)CC[C@H]2[C@@H]3C[C@H](C)C4=CC(=O)CC[C@]4(C)[C@H]3CC[C@@]21C`, the Potency in [1] is 27.3 µM (active); in [4], 16.8 µM (active). In addition, the activation was -2.08% and -7.09% in [11]; -2.22% and -5.39% in test [8]; 0.858% and 1.58% in test [2]. The Potency result in test [9], in test [5] and in test [6] was “inactive” each time. Further, the call in [12] was inactive. Moreover, the max response was 0.549% and -0.24% in test [3]; -14.4% and -14.9% in test [7].
With `C[C@]12CC[C@@H]3c4ccc(O)cc4CC[C@H]3[C@@H]1CC[C@@H]2O`, the activation in test [11] is 8.17%; in [2], 1.98%. Further, the compound was called inactive in [12], in test [13], in test [14], in [15], in test [16] and in [17]. Further, the max response was 0.86% in test [3] and -2.14% in test [7]. In addition, the Potency in test [4] was 33.5 µM (active). Moreover, the Potency result in test [5] was “inactive”.
